From PubChem BioAssay (NCI) come the findings set out here.

About 83,000 compounds went through this panel and 20% of them were active in at least one assay; those are over-represented in the sample as a whole.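 Percent growth is the endpoint: 0 to 100 indicates growth inhibition (40 means 60% inhibition), 0 means no net growth, and negative values indicate cell death.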 Values without a mark were called inactive. The source made the active and inactive calls. How the source made its calls: active means growth percent below 10; inactive means the rest.

Test in all cases: NCI-60 one-dose screen, 48 h (100 = growth as untreated, 0 = no growth, -100 = all killed)
Holding throughout (conditions): 10 µM unless noted

Test [1] deals with SR leukemia.
Test [2] concerns RPMI-8226 leukemia.
Test [3] deals with OVCAR-8 ovarian.
Test [4] concerns OVCAR-5 ovarian.
Test [5] concerns OVCAR-4 ovarian.
The subject of test [6] is SK-OV-3 ovarian.
Test [7] deals with IGROV1 ovarian.
Test [8] relates to OVCAR-3 ovarian.
Test [9] has as its system HS 578T breast.
In test [10] the test system is NCI/ADR-RES ovarian.
For test [11], the system named is T-47D breast.
The subject of test [12] is BT-549 breast.
Test [13] deals with MDA-MB-435 melanoma.
In test [14] the test system is SW-620 colon.
For test [15], the system named is MCF7 breast.
Test [16] relates to HCT-116 colon.
Test [17] concerns HCC-2998 colon.
The test system of test [18] is KM12 colon.

In the case of `CCOC(=O)c1c(C)n2c(=O)cc(C)c3c(OC(C)=O)c(OC(C)=O)cc1c32`, the growth was 17.8% in [1]; 42.3% in [2]; 62.2% in test [3]; 99.2% in [4]; 34.6% in [5]; 103% in [6]. Further, the growth in test [7] is 76.9%; in test [8], 6.3% (active); in test [9], 91.4%; in test [10], 33%; in test [11], 52.7%; in [12], 80.3%. Moreover, the growth in test [13] was 83.3%; in test [14], 34.8%; in test [15], 62.2%; in test [16] it was 23.3%; in test [17] it was 84.4%; in test [18], 86.7%.
On to `COc1cc2c(cc1OC)CC[N+](CCC[N+](C)(C)C)=C2`, for which the growth in test [1] is 89.8%; in test [2], 103%; in test [3], 110%; in [4] it was 91.5%; in test [5], 99%; in test [6], 92.9%. Further, the growth is 99.6% in [7]; 108% in [8]; 111% in test [9]; 102% in [10]; 103% in test [11]; 92.8% in test [12]. In addition, the growth in test [13] is 103%; in test [14] it was 113%; in test [15], 95.1%; in test [16], 95.2%; in test [17] it was 89.5%; in test [18], 103%.
`CN1CCN(Cn2nc(-c3cc(Cl)cc(Cl)c3Cl)oc2=S)CC1`: the growth in [1] was 70.4%; in test [2], 160%; in test [3] it was 96%; in test [4], 93.6%; in [5], 92.8%; in test [6] it was 100%. Moreover, the growth was 97.8% in test [7]; 99.2% in test [8]; 91.2% in test [9]; 99% in [10]; 98.9% in [11]; 94.9% in test [12]. Moreover, the growth was 88.9% in [13]; 100% in [14]; 97.5% in [15]; 97.5% in [16]; 105% in test [17]; 94.2% in [18].
Turning to `COc1ccc(-c2cc(-c3ccc(N(C)C)cc3)nc(NC(=O)c3cccnc3)n2)cc1`, the growth was 86.4% in [1]; 95.3% in [2]; 99.3% in test [3]; 105% in test [4]; 103% in [5]; 103% in test [6]. The growth in test [7] is 102%; in test [8], 106%; in [9], 104%; in test [10], 102%; in test [11], 85.6%; in test [12] it was 119%. The growth in test [13] was 103%; in test [14] it was 101%; in test [15], 81.9%; in test [16], 102%; in test [17], 120%; in [18] it was 98.3%.
Turning to `N#C/C(=N\Nc1ccccc1)C(=O)Nc1cc(-c2ccccc2)nn1-c1ccccc1`, the growth in test [1] was 62.3%; in test [2], 18.5%; in test [3], 40.6%; in test [4] it was 72.2%; in [5], 22.1%; in test [6] it was 31.3%. Moreover, the growth in [7] was 30.6%; in test [8], 12.4%; in [9] it was 41.9%; in test [10], 41.5%; in [11] it was 9.7% (active); in [12], 16.2%. Moreover, the growth is 30.3% in [13]; 20.2% in [14]; 16.4% in test [15]; 16.1% in test [16]; 40.7% in test [17]; 36.8% in test [18].
Turning to `COC(=O)c1ccc(-n2cc(CCCOS(=O)(=O)c3ccc(F)cc3)nn2)cc1`, the growth was 87.4% in test [1]; 97.3% in test [2]; 96.2% in test [3]; 98.6% in test [4]; 94.4% in test [5]; 102% in [6]. In addition, the growth was 102% in test [7]; 107% in test [8]; 93.6% in [9]; 106% in test [10]; 97.9% in test [11]; 101% in test [12]. Moreover, the growth in [13] was 97.3%; in test [14] it was 100%; in test [15], 92.1%; in test [16], 99.6%; in test [17] it was 110%; in test [18] it was 100%.
As for `Cc1ccc(Nc2nc(N)nc(N)c2N=O)cc1Cl`, the growth is 72.5% in [1]; 78.3% in [2]; 95.8% in test [3]; 93.9% in [4]; 76.9% in test [5]; 96.6% in test [6]. Also, the growth in test [7] was 37.7%; in [8], 68.3%; in test [9] it was 75.2%; in test [10] it was 79.3%; in [11], 5.56% (active); in test [12], 98.7%. The growth in test [13] is 89.1%; in [14] it was 95%; in test [15] it was 36.4%; in test [16] it was 78.2%; in [17], 86%; in test [18] it was 80.6%.
Turning to `Cc1ccc2c(c1)CC(O)CC1C(=O)N(CCO)CC(=O)N21` (centres undefined), the growth in test [1] is 87.3%; in test [2], 98.8%; in test [3] it was 101%; in test [4] it was 101%; in test [5], 113%; in test [6], 103%. Further, the growth in [7] is 112%; in test [8] it was 115%; in test [9] it was 103%; in [10], 104%; in [11], 93.1%; in test [12], 103%. For the same compound, the growth in test [13] is 106%; in test [14], 106%; in test [15], 96.8%; in test [16], 95.9%; in test [17], 104%; in [18] it was 105%.
